This is a sample that favours compounds with a hit; in the whole collection about 1.2% have one here.
NOD2-RIPK2 inh: blocks binding of human NOD2 to RIPK2; CHO BLA complementation NOD2-RIPK2, CCF4 ratio; inhibition, % at 4.98 µM; hit rate 0.38% among 360,000; in the data active means inhibition above about 21%;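 further: 0% = vehicle only and 100% = reference blocker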
Target sequence (O43353 whole entry, looked up): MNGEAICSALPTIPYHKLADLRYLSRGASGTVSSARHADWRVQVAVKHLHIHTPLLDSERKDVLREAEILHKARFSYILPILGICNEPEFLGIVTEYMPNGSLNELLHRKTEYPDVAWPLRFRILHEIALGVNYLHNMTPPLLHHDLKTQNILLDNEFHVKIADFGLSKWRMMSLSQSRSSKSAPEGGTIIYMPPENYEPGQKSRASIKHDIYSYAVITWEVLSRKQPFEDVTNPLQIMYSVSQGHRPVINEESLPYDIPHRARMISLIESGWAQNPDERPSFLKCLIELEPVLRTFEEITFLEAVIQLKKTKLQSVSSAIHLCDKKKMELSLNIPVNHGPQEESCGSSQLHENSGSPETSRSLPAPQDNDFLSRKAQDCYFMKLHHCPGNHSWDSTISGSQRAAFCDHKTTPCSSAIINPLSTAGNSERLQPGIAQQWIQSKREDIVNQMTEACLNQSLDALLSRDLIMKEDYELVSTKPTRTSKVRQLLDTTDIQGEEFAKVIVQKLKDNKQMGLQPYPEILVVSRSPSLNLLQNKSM
TLR4 MyD88 comp: TLR4-MyD88 interaction inhibition in cells; HeLa CL3-4 TLR4/MyD88 BLA complementation, FRET ratio; hit rate 0.18% among 200,000; AID 861; inhibition, % at 8.4 µM; in the data active means inhibition above about 25%;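 further: 0% = vehicle and 100% = reference inhibitor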
ABHD5 PLIN5 PPI: blocks binding of human ABHD5 to perilipin-5 | Q00G26+Q8WTS1 | Split G. princeps luciferase complementation, luminescence, 4 h | inhibition, % at 4 µM | hit rate 0.78% among 360,000 | AID 602281;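 active means inhibition above the mean inhibition across every tested compound plus 3 SD, cut at about 22% in these data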;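 further: 0% = DMSO only wells and the 100% control is not disclosed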
TLR9-MyD88 block: inhibitors of human TLR9-MyD88 binding; Q9NR96+Q99836; CHO BLA complementation TLR9-MyD88, CCF4 FRET ratio; inhibition, % at 4.98 µM; hit rate 0.21% among 340,000; AID 504734;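 active means inhibition above the mean over all tested compounds plus 3 SD, cut at about 21% in these data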;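 further: 0% = DMSO only wells and 100% = clavulanate BLA inhibitor control wells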
ABHD5-PLIN5 conf: ABHD5-PLIN5 interaction inhibition, confirmed; shares compounds with ABHD5 PLIN5 PPI; biochemical ABHD5-PLIN5 interaction, luminescence; inhibition, % at 4 µM; hit rate 67% among 2,200; AID 651612; in the data active means inhibition above about 23%;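 further: 0% = DMSO vehicle wells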
HNF4 counter: HNF4 split-luciferase signal hit, counter-screen; HNF4 dimerization, luminescence, biochemical; hit rate 77% among 2,200; shares compounds with ABHD5 PLIN5 PPI; inhibition, % at 4 µM;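 active means mean inhibition across replicate wells exceeding the computed hit threshold, cut at about 13% in these data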;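 further: light from luciferase halves that rejoin when HNF4 fusion proteins dimerize; 0% = DMSO only wells and the 100% control is not given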
The depositor's hits bear a star; . = not tested or not shown.

SMILES	NOD2-RIPK2 inh	TLR4 MyD88 comp	ABHD5 PLIN5 PPI	TLR9-MyD88 block	ABHD5-PLIN5 conf	HNF4 counter
CCC1Sc2ccc(S(=O)(=O)CCC(=O)Nc3cc(C)ccn3)cc2NC1=O (stereo not drawn)	-7	.	0	2	.	.
O=C1CC(c2ccc(Cl)cc2)CC(=O)C1CS(=O)(=O)c1ccccc1 (stereo not drawn)	-8	0	25*	0	43*	83*
COc1ccccc1NC(=O)c1ccc2[nH]c(C)c(C)c2c1	-1	.	-7	-7	.	.
Cc1oc(-c2ccc(Cl)cc2)cc1C(=O)O	-2	.	-7	-7	.	.
Cc1ccc(C2=CC(c3ccccc3)n3ncnc3N2)c(C)c1 (stereo not drawn)	-9	.	-3	-7	.	.
CS(=O)(=O)c1ccc2nc(N)sc2c1	-7	-3	1	-12	.	.
Cc1cc(O)c(CN(C)C)c2c1C(=O)/C(=C/c1ccco1)O2	11	.	12	13	.	.
COc1ccc(N2C(=O)CC(c3ccccc3)CC2=O)cc1	3	.	-4	2	.	.
CCOc1ccc(-c2csc(NC(=O)c3cccc(N4C(=O)CCC4=O)c3)n2)cc1	2	.	11	-3	.	.
O=C(NNC(=O)C1CC1)c1ccccc1[N+](=O)[O-]	2	.	32*	2	8	7
O=C(CN1C(=O)/C(=C\c2cccc(Br)c2)Oc2ccccc21)NCCCN1CCOCC1	9	.	29*	-2	17	5
CC1CCN(S(=O)(=O)c2ccc(NC(=O)Cc3ccccc3)cc2)CC1	-1	-8	33*	9	50*	-4
O=C(NCc1ccccc1)C(c1ccccc1F)n1c(=O)c(-c2ccco2)nc2ccccc21 (stereo not drawn)	-11	.	67*	.	69*	32*
CN(C)CCCN(C(=O)CCc1ccccc1)c1nc2ccc(Br)cc2s1	9	-7	39*	4	27*	5
CNC(=O)c1ccc(S(=O)(=O)c2ccc(Cl)cc2)c(NC(C)=O)c1	-3	.	4	0	.	.
O=S(=O)(c1ccc(F)cc1)N1CN(Cc2ccco2)c2nc3ccccc3nc21	2	-10	24*	-13	28*	23*
CCCCCNC(=O)C(c1cc2ccccc2o1)n1c(=O)c(-c2ccco2)nc2ccccc21 (stereo not drawn)	-12	.	94*	.	85*	14*
C=CCC1(C)C(=O)N(c2ccccc2)c2ccccc21 (stereo not drawn)	-10	-16	32*	2	5	4
Cc1ccc(CN2C(=O)C(=O)c3cc(C)ccc32)cc1	15	.	30*	5	25*	43*
C=CCNC(=O)/C(C#N)=C/c1ccccc1Cl	3	6	6	-4	.	.
COc1ccc(S(=O)(=O)Nc2c(C)cc(C)cc2C)c2cccnc12	-8	.	-6	-3	.	.
Cc1ccc(S(=O)(=O)c2nc(Nc3ccccc3)sc2Cl)cc1	-1	5	0	5	.	.
CC(=O)Nc1ccc(S(=O)(=O)N2CCC(C(=O)O)(c3ccccc3)CC2)cc1	-12	.	-2	3	.	.
O=C(c1ccc(Br)c(S(=O)(=O)N2CCCCC2)c1)N1CCCCC1	-2	.	-6	1	.	.
O=c1[nH]c(/C=C\c2cccc(F)c2)nc(O)c1[N+](=O)[O-]	4	.	36*	7	69*	54*
SMILES	NOD2-RIPK2 inh	TLR4 MyD88 comp	ABHD5 PLIN5 PPI	TLR9-MyD88 block	ABHD5-PLIN5 conf	HNF4 counter
O=C1N(Cc2ccccc2)CC2(Br)COCOC12O (stereo not drawn)	-8	.	39*	1	93*	102*
Cn1c(=O)c(=O)n(C)c2cc([N+](=O)[O-])c([N+](=O)[O-])cc21	9	21	100*	11	2	4
O=C(NCC1CCCO1)C(=O)N/N=C\c1ccc2c(c1)OCO2 (stereo not drawn)	-10	.	-9	-1	.	.
O=C(Nc1ccc(F)c(Cl)c1)c1ccccc1NC(=O)C1CCCCC1C(=O)O (stereo not drawn)	1	.	-5	6	.	.
CN(C)c1ccc(/C=C/c2ccc3ccccc3[n+]2C)cc1	-5	4	29*	-4	23*	30*
N#C/C(=C\c1ccc(C#N)cc1)C(=O)c1ccccc1	2	.	11	2	.	.
O=C(Nc1ccnn1C1CCN(C2CCOCC2)CC1)c1cccc(F)c1	-7	.	-9	-6	.	.
O=C1/C(=C/c2ccccc2)CCc2ccc(Cl)nc21	6	.	76*	3	91*	74*
CC1=NOC(=O)/C1=C\c1ccc(-c2cccc(Cl)c2)o1	9	13	51*	17	99*	106*
O=c1c2ccccc2sc2nc(C3CCCCC3)n(Cc3ccco3)c(=O)c12	5	21	26*	4	37*	43*
O=S1(=O)N[C@@H](Cc2ccccc2)COc2cccc(N3CCSCC3)c21	-4	.	-6	.	.	.
Fc1cccc(Cc2c(-c3ccco3)nc3c4ccccc4ccn23)c1	4	.	26*	.	13	23*
CCCC[n+]1c2ccccc2cc2ccccc21	-2	.	87*	-15	102*	100*
COC(=O)c1ccc(OC(C)C(=O)c2ccc(C)cc2)cc1 (stereo not drawn)	10	-13	-5	0	.	.
CCNC(=O)COc1ccc(/C=C2\COc3ccccc3C2=O)cc1OC	6	.	56*	-1	81*	81*
CCN(c1cccc(C)c1)S(=O)(=O)c1ccc(-c2ccc(=O)[nH]n2)o1	2	.	4	10	.	.
COc1ccc(Br)cc1/C=C/C(=O)c1ccc(NC(C)=O)cc1	0	13	27*	5	85*	81*
CC(C)(C)C(=O)COC(=O)c1ccc2c(c1)C(=O)N(Cc1ccco1)C2=O	-6	.	-4	-13	.	.
CCOC(=O)C1=C(C)Nc2nc(=S)[nH]n2C1c1ccc(Cl)cc1 (stereo not drawn)	4	5	-6	-4	.	.
CC(C(=O)NCCc1ccc(Cl)cc1)n1c(=O)c2cccn2c2cccnc21 (stereo not drawn)	-11	.	3	-4	.	.
Cc1cccc(C)c1NC(=O)C(c1ccccc1)n1c(=O)c(-c2ccco2)nc2ccccc21 (stereo not drawn)	0	.	88*	.	56*	23*
CNc1ccccc(C(=O)/C=C/c2ccccc2OC)c1=O	1	10	32*	-4	69*	48*

Compound activity from PubChem BioAssay.
